Data reported in PubChem BioAssay AID1159580 (chemical genetic matrix, 2015).
“And” between values parts separate entries of the source, which are not always exact repeats. Equal entries are not always repeated. Among all 5,500 compounds or so, about 2,000 (36%) were called active. Roughly 18% stayed inconclusive and do not appear here. Cut-off read from the data, not from the text of the source: active = normalized growth mostly below about 0.91 (no sharp cut-off); inconclusive = no clear call, values can overlap the other calls; inactive = mostly above about 0.92. Some of the results follow. Some compounds were tested as several samples or in several runs, with calls that do not always agree.

Assay: chemical genetic growth profiling, strain panel (AID 1159580);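 note: tested at 20 µM; growth read once vehicle control cultures reached saturation at 30 °C; 1 = growth at the plate median or of vehicle wells; lower values mean less growth of the strain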
Conditions: growth OD

Measured: normalized growth

CCCCCCCCCCCCCCCCCC(=O)OC(CC(=O)O)C[N+](C)(C)C (stereo not drawn)
inactive: S. cerevisiae deletion strains, locus YBR229C, strain ROT2, stronger effect = lower value 1.03 | S. cerevisiae deletion strains, locus YCL061C, strain MRC1 (second series), stronger effect = lower value 0.991 | S. cerevisiae deletion strains, locus YDR363W, strain ESC2, stronger effect = lower value 0.985 | S. cerevisiae deletion strains, locus YER002W, strain NOP16, stronger effect = lower value 1.01 | S. cerevisiae deletion strains, locus YJL134W, strain LCB3, stronger effect = lower value 1.01 | S. cerevisiae deletion strains, locus YJL168C, strain set2, stronger effect = lower value 0.956 | S. cerevisiae deletion strains, locus YKL068W, stronger effect = lower value 1 | S. cerevisiae deletion strains, locus YLR039C, strain RIC1, stronger effect = lower value 1.1 | S. cerevisiae deletion strains, locus YLR262C, strain YPT6, stronger effect = lower value 1.09 | S. cerevisiae deletion strains, locus YNR052C, strain pop2, stronger effect = lower value 0.961 | S. cerevisiae deletion strains, locus YOR061W, strain CKA2, stronger effect = lower value 0.949 | S. cerevisiae deletion strains, locus YOR069W, strain VPS5, stronger effect = lower value 1 | S. cerevisiae deletion strains, locus YPR141C, strain kar3, stronger effect = lower value 1.05
0.892 (inactive) and 0.209 (active): S. cerevisiae deletion strains, locus YPL055C, strain LGE1, stronger effect = lower value
0.983 (inactive) and 0.182 (active): S. cerevisiae deletion strains, locus YNL322C, strain KRE1, stronger effect = lower value
active: S. cerevisiae deletion strains, locus YAL013W, strain DEP1, stronger effect = lower value 0.117 | S. cerevisiae deletion strains, locus YAL040C, strain CLN3, stronger effect = lower value 0.47 | S. cerevisiae deletion strains, locus YBR021W, strain FUR4, stronger effect = lower value 0.0953 | S. cerevisiae deletion strains, locus YCL029C, strain bik1, stronger effect = lower value 0.316 | S. cerevisiae deletion strains, locus YDL035C, strain GPR1, stronger effect = lower value 0.283 | S. cerevisiae deletion strains, locus YDL074C, strain BRE1, stronger effect = lower value 0.238 | S. cerevisiae deletion strains, locus YDL101C, strain DUN1, stronger effect = lower value 0.374 | S. cerevisiae deletion strains, locus YDL134C, strain PPH21, stronger effect = lower value 0.142 | S. cerevisiae deletion strains, locus YDL185W, strain tfp1, stronger effect = lower value 0.0578 | S. cerevisiae deletion strains, locus YDL192W, strain arf1, stronger effect = lower value 0.917 | S. cerevisiae deletion strains, locus YDR101C, strain arx1, stronger effect = lower value 0.679 | S. cerevisiae deletion strains, locus YDR150W, strain NUM1, stronger effect = lower value 0.583 | S. cerevisiae deletion strains, locus YDR162C, strain NBP2, stronger effect = lower value 0.0806 | S. cerevisiae deletion strains, locus YDR318W, strain mcm21, stronger effect = lower value 0.348 | S. cerevisiae deletion strains, locus YDR388W, stronger effect = lower value 0.0585 | S. cerevisiae deletion strains, locus YDR502C, strain sam2, stronger effect = lower value 0.619 | S. cerevisiae deletion strains, locus YEL061C, strain CIN8, stronger effect = lower value 0.44 | S. cerevisiae deletion strains, locus YER110C, stronger effect = lower value 0.156 | S. cerevisiae deletion strains, locus YER155C, strain BEM2, stronger effect = lower value 0.274 | S. cerevisiae deletion strains, locus YER167W, strain BCK2, stronger effect = lower value 0.214 | S. cerevisiae deletion strains, locus YGL078C, strain dbp3, stronger effect = lower value 0.62 | S. cerevisiae deletion strains, locus YGL086W, strain mad1, stronger effect = lower value 0.23 | S. cerevisiae deletion strains, locus YGL248W, strain PDE1, stronger effect = lower value 0.153 | S. cerevisiae deletion strains, locus YGR135W, strain pre9, stronger effect = lower value 0.185 | S. cerevisiae deletion strains, locus YGR229C, strain SMI1, stronger effect = lower value 0.797 and 0.0756 | S. cerevisiae deletion strains, locus YGR252W, strain gcn5, stronger effect = lower value 0.155 | S. cerevisiae deletion strains, locus YHR030C, strain SLT2, stronger effect = lower value 0.109 | S. cerevisiae deletion strains, locus YHR079C, strain IRE1 (second series), stronger effect = lower value 0.585 | S. cerevisiae deletion strains, locus YHR094C, strain hxt1, stronger effect = lower value 0.608 | S. cerevisiae deletion strains, locus YHR129C, strain ARP1, stronger effect = lower value 0.637 | S. cerevisiae deletion strains, locus YHR200W, strain rpn10, stronger effect = lower value 0.871 | S. cerevisiae deletion strains, locus YIL066C, strain RNR3, stronger effect = lower value 0.0537 | S. cerevisiae deletion strains, locus YIL073C, strain SPO22, stronger effect = lower value 0.108 | S. cerevisiae deletion strains, locus YIL125W, strain kgd1, stronger effect = lower value 0.59 | S. cerevisiae deletion strains, locus YIR030C, strain dcg1, stronger effect = lower value 0.587 | S. cerevisiae deletion strains, locus YJL095W, strain BCK1, stronger effect = lower value 0.0851 | S. cerevisiae deletion strains, locus YJL187C, strain SWE1 (second series), stronger effect = lower value 0.571 | S. cerevisiae deletion strains, locus YJR043C, strain POL32, stronger effect = lower value 0.567 | S. cerevisiae deletion strains, locus YJR075W, strain HOC1, stronger effect = lower value 0.146 | S. cerevisiae deletion strains, locus YKL009W, strain mrt4, stronger effect = lower value 0.504 | S. cerevisiae deletion strains, locus YKL085W, strain MDH1 (second series), stronger effect = lower value 0.56 | S. cerevisiae deletion strains, locus YKL085W, strain MDH1, stronger effect = lower value 0.56 | S. cerevisiae deletion strains, locus YKL190W, strain CNB1, stronger effect = lower value 0.0864 | S. cerevisiae deletion strains, locus YKR001C, strain vps1, stronger effect = lower value 0.89 | S. cerevisiae deletion strains, locus YLR058C, strain SHM2, stronger effect = lower value 0.598 | S. cerevisiae deletion strains, locus YLR102C, strain apc9, stronger effect = lower value 0.848 | S. cerevisiae deletion strains, locus YLR268W, strain sec22, stronger effect = lower value 0.168 | S. cerevisiae deletion strains, locus YLR330W, strain CHS5, stronger effect = lower value 0.0585 | S. cerevisiae deletion strains, locus YLR342W, strain FKS1 (second series), stronger effect = lower value 0.102 | S. cerevisiae deletion strains, locus YLR371W, strain rom2, stronger effect = lower value 0.9 | S. cerevisiae deletion strains, locus YLR418C, strain cdc73, stronger effect = lower value 0.101 | S. cerevisiae deletion strains, locus YML016C, strain PPZ1, stronger effect = lower value 0.229 | S. cerevisiae deletion strains, locus YML032C, strain rad52, stronger effect = lower value 0.499 | S. cerevisiae deletion strains, locus YML124C, strain tub3, stronger effect = lower value 0.88 | S. cerevisiae deletion strains, locus YMR078C, strain ctf18, stronger effect = lower value 0.392 | S. cerevisiae deletion strains, locus YMR223W, strain ubp8, stronger effect = lower value 0.406 | S. cerevisiae deletion strains, locus YNL067W, strain RPL9B, stronger effect = lower value 0.698 | S. cerevisiae deletion strains, locus YNL128W, strain TEP1, stronger effect = lower value 0.752 | S. cerevisiae deletion strains, locus YNL153C, strain GIM3, stronger effect = lower value 0.281 | S. cerevisiae deletion strains, locus YNL175C, strain NOP13, stronger effect = lower value 0.249 | S. cerevisiae deletion strains, locus YNL197C, strain WHI3, stronger effect = lower value 0.736 | S. cerevisiae deletion strains, locus YNL224C, strain SQS1, stronger effect = lower value 0.391 | S. cerevisiae deletion strains, locus YNL233W, strain BNI4, stronger effect = lower value 0.136 | S. cerevisiae deletion strains, locus YNL250W, strain rad50, stronger effect = lower value 0.69 | S. cerevisiae deletion strains, locus YNL271C, strain bni1, stronger effect = lower value 0.736 | S. cerevisiae deletion strains, locus YNL298W, strain CLA4, stronger effect = lower value 0.192 | S. cerevisiae deletion strains, locus YNL307C, strain MCK1, stronger effect = lower value 0.0704 | S. cerevisiae deletion strains, locus YOL006C, strain TOP1, stronger effect = lower value 0.101 | S. cerevisiae deletion strains, locus YOL147C, strain pex11, stronger effect = lower value 0.118 | S. cerevisiae deletion strains, locus YOR083W, strain WHI5 (second series), stronger effect = lower value 0.102 | S. cerevisiae deletion strains, locus YOR136W, strain idh2, stronger effect = lower value 0.773 | S. cerevisiae deletion strains, locus YOR144C, strain elg1, stronger effect = lower value 0.569 | S. cerevisiae deletion strains, locus YOR184W, strain ser1, stronger effect = lower value 0.0857 | S. cerevisiae deletion strains, locus YOR316C, strain cot1, stronger effect = lower value 0.582 | S. cerevisiae deletion strains, locus YPR119W, strain clb2, stronger effect = lower value 0.796 | S. cerevisiae deletion strains, locus YPR163C, strain tif3, stronger effect = lower value 0.0804 | S. cerevisiae deletion strains, locus YPR167C, strain met16, stronger effect = lower value 0.587 | S. cerevisiae deletion strains, strain wtn01, stronger effect = lower value 0.303 | S. cerevisiae strains, strain wild type, stronger effect = lower value 0.51
0.96 (inactive) and 0.778 (active): S. cerevisiae deletion strains, locus YPL241C, strain CIN2, stronger effect = lower value
1.03 (inactive) and 0.297 (active): S. cerevisiae deletion strains, locus YMR307W, strain GAS1, stronger effect = lower value
0.976 (inactive) and 0.122 (active): S. cerevisiae deletion strains, locus YGR078C, strain PAC10, stronger effect = lower value
1 (inactive) and 0.232 (active): S. cerevisiae deletion strains, locus YMR263W, strain SAP30, stronger effect = lower value
